High-throughput results: PubChem BioAssay, National Center for Advancing Translational Sciences (NCATS)
IL-1B inflam inh: inhibitors of inflammasome signaling (IL-1 beta secretion); THP-1 LPS/ATP IL-1B secretion, AlphaLISA, 16 h; hits give low values; activity change, % at 57.5 µM; 4.7% of 360,000 active; in the data active means activity change below about -50%; inconclusive means mostly about -30% to -49%; further: on the % scale 0 is the no-effect control and ±100 the full control effect
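THP-1 cells pretreated 1 hr with compounds (up to 57.5 uM final), then stimulated with LPS (250 ng/mL final) plus ATP (1.25 mM final); secreted IL-1B measured by AlphaLISA after 16 hr, decreased signal indicating inhibition.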
DT40 TDP1 CPT: DT40-hTDP1 cell growth loss with CPT | 12% of 420,000 active | Potency, µM (series often up to 46.2 µM), for the others: top-dose activity change, negative = growth inhibition, most hits filed as inhibitors | chicken DT40 Tdp1-/-;hTDP1 cells + 20 nM CPT, ATP luminescence, 48 h; further: potency means the concentration at half of the fitted maximal effect; on the % scale 0 is the no-effect control and ±100 the full control effect; nearly all actives have a fitted effect of over 55% in size
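Chicken DT40 Tdp1-/- cells stably complemented with human TDP1 were seeded at 400 cells/well in medium containing 20 nM camptothecin, exposed to pin-transferred compounds, and grown at 37 °C for at least 48 hr. Viability was read as ATP luminescence.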
BCR signal inh: blocks chronic active B-cell receptor signaling | ABC-DLBCL IkBa-CBG/CBR reporter, luminescence ratio, 4 h | AID 493014 | 0.05% of 340,000 active | Potency, µM (series often up to 46.1 µM), inactives show at the highest dose activity change, negative = inhibition, actives largely listed as inhibitors; active means well fitted inhibition curve with a large enough effect in the signal ratio, with a control signal flat, not every such curve was filed as active; inconclusive means small, poorly fitted or top-dose-only effect, or effect the other way, or a change in a side signal; the % refers to the signal ratio;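 further: potency means the concentration at half of the fitted maximal effect; plate controls were basal doxycycline-induced cells for no effect and cells given 10 µM MG132 for full effect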
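Concentration-response series (up to 46 uM) were applied to TMD8 dual-reporter cells for 4 h at 37C with doxycycline. Green/red ratio, after filter-overlap correction, defined %Activity; red signal alone was normalised to basal cells and zero luminescence.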
MCF10A rerep: DNA re-replication induction in MCF 10a cells. MCF 10A DNA re-replication, Hoechst nuclear intensity, 48 h. Potency, µM (titrated, usually from 46.1 µM), for inactives: at the highest dose activity, positive = re-replication, usual class: activators. AID 624296. 2.9% of 350,000 active; further: potency means the concentration at half of the fitted maximal effect; % of control where 0% means no effect; nearly all actives have a fitted effect of over 50% in size
SW480 rereplic: induces DNA re-replication in SW480 colon adenocarcinoma cells; SW480 DNA re-replication, Hoechst DNA content imaging, 48 h; Potency, µM (titrated, usually from 46.1 µM), for the others: at the highest dose re-replication activation, hits mostly activators; 1.8% of 340,000 active; AID 624297; further: potency means the concentration at half of the fitted maximal effect; % of control where 0% means no effect; nearly all actives have a fitted effect of over 55% in size
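Per well, 250 cells were exposed to pinned compound for 48 hr. Nuclear DNA was visualised with Hoechst (40 min, 37 C) and total object intensity recorded by fluorescence scanning.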
DT40 TDP1 no CPT: qHTS for Inhibitors of human tyrosyl-DNA phosphodiesterase 1 (TDP1): qHTS in cells in absence of CPT | 15% of 420,000 active | DT40 Tdp1-/- hTDP1 cells, no CPT, ATP luminescence, 48 h | Potency, µM (titrated, usually from 46.2 µM), for the others: at the top dose activity change, negative = growth inhibition, usual class: inhibitors; further: potency means the concentration at half of the fitted maximal effect; on the % scale 0 is the no-effect control and ±100 the full control effect; nearly all actives have a fitted effect of over 55% in size
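Compound effects on proliferation are scored in DT40 Tdp1-/-;hTDP1 cells in the absence of CPT. ATP levels (CellTiter-Glo luminescence) are recorded after a ≥48 hr, 37 °C incubation.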
The depositor's hits bear a star; [ ] = dose if it differs, or a comment. Shown are actives, neighbours in structure and some others; about 19% of the full set was active somewhere. Unless noted, the call rests on the fitted dose curve; in most records, active means well fitted curve in the direction sought with a large enough effect; inconclusive means small, poorly fitted or top-dose-only effect, or another doubt; inactive means no such curve, though single readings can be large; an effect the other way counts as inactive or inconclusive.

For COc1ccc(CCNC(=O)Cn2cc(S(=O)(=O)Cc3cccc(Cl)c3)c3ccccc32)cc1OC the results were DT40 TDP1 CPT inconclusive and DT40 TDP1 no CPT 18.4µM*.
Screening CCOC(=O)c1cccc(NC(=S)NC(=O)c2cccnc2)c1 returned IL-1B inflam inh 41.8, DT40 TDP1 CPT -0.2%, BCR signal inh inconclusive, MCF10A rerep -11.9%, SW480 rereplic -9.0% and DT40 TDP1 no CPT 1.6%.
`Cn1c(=O)c2cc(NC(=S)NCc3ccccc3F)ccc2n1C` gave IL-1B inflam inh -25.8, DT40 TDP1 CPT -0.2% and DT40 TDP1 no CPT -23.2%.
Screening CCOC(=O)C1(C)CCN1C(=O)c1csnn1 (centres undefined) returned IL-1B inflam inh 21.8, DT40 TDP1 CPT -3.3% and DT40 TDP1 no CPT -8.7%.
Cc1c(C(=O)Nc2cccc(-c3nc4ccccc4s3)c2)oc2ccc(F)cc12 was read as DT40 TDP1 CPT inconclusive and DT40 TDP1 no CPT 14.6µM*.
For CCOC(=O)N=Nc1c2ccccc2c2nc3no[nH]c3nc12 the results were IL-1B inflam inh -103.2*, DT40 TDP1 CPT 0.411µM*, BCR signal inh 6.0%, MCF10A rerep inconclusive, SW480 rereplic inconclusive and DT40 TDP1 no CPT 1.3µM*.
C=CCOc1ccc(CN(C)C(=O)CNC(=O)c2ccc(-c3ccccc3)cc2)cc1 was read as IL-1B inflam inh -8.3, DT40 TDP1 CPT inconclusive, BCR signal inh inconclusive, MCF10A rerep -0.6%, SW480 rereplic inconclusive and DT40 TDP1 no CPT 20.6µM*.
Cc1ccc(C)c(N2C(=O)N(C)c3ccccc3S2(=O)=O)c1 was read as DT40 TDP1 CPT inconclusive, BCR signal inh -3.3% and DT40 TDP1 no CPT inconclusive.
`CCc1ccc2[nH]c(=O)c(CN(CC3CCCO3)C(=S)NCc3ccco3)cc2c1` (centres undefined) gave IL-1B inflam inh inconclusive, DT40 TDP1 CPT 20.6µM*, BCR signal inh inconclusive, MCF10A rerep inconclusive, SW480 rereplic 7.1% and DT40 TDP1 no CPT inconclusive.
CCOC(=O)C1CCCN(S(=O)(=O)c2ccc(S(=O)(=O)N3CCCC3)cc2)C1 (centres undefined) was read as IL-1B inflam inh 0.0, DT40 TDP1 CPT 4.61µM*, BCR signal inh -7.4%, MCF10A rerep 5.4%, SW480 rereplic -5.7% and DT40 TDP1 no CPT 3.66µM*.
Cc1ccc(C(=O)NCCCN2CCN(CCCNC(=O)c3ccc(C)cc3)CC2)cc1 was read as IL-1B inflam inh -5.9, DT40 TDP1 CPT -15.3%, MCF10A rerep 3.7%, SW480 rereplic 3.2% and DT40 TDP1 no CPT 2.0%.
`CC(=O)C1=C(C)NC(SCC(=O)c2ccc(Cl)cc2Cl)=C(C#N)C1c1ccco1` (centres undefined) gave IL-1B inflam inh -53.6*, DT40 TDP1 CPT inconclusive, BCR signal inh inconclusive, MCF10A rerep -7.0%, SW480 rereplic 0.4% and DT40 TDP1 no CPT inconclusive.
O=C(NCc1ccc(F)cc1)c1cnc(Cl)c(Cl)c1 was read as IL-1B inflam inh -78.6*, DT40 TDP1 CPT inconclusive, BCR signal inh 9.7%, MCF10A rerep -7.2%, SW480 rereplic 1.0% and DT40 TDP1 no CPT inconclusive.
Cc1ccc(C)n1-n1c(C)nc2sc(-c3ccccc3)cc2c1=O was read as IL-1B inflam inh -26.2, DT40 TDP1 CPT 18.4µM*, BCR signal inh inconclusive, MCF10A rerep 15.4%, SW480 rereplic 3.0% and DT40 TDP1 no CPT 14.6µM*.
For COc1ccccc1/C=N/OCc1ccc(C#N)cc1 the results were IL-1B inflam inh inconclusive, DT40 TDP1 CPT 8.6%, BCR signal inh inconclusive, MCF10A rerep 7.7%, SW480 rereplic 6.1% and DT40 TDP1 no CPT -24.8%.
Screening Cn1c(=O)c2c(nc(N3CCNCC3)n2Cc2ccccc2Cl)n(C)c1=O returned IL-1B inflam inh 0.0, DT40 TDP1 CPT -3.2%, BCR signal inh 4.2%, MCF10A rerep -3.2%, SW480 rereplic -19.9% and DT40 TDP1 no CPT -24.1%.
CCOc1ccc(S(=O)(=O)Nc2ccc3c(c2)CCCN3C(=O)c2cccs2)cc1 was read as DT40 TDP1 CPT inconclusive and DT40 TDP1 no CPT -100.5%.
Screening Cc1ccccc1S(=O)(=O)N1C[C@H]2CON(C)[C@H]2C[C@H]1c1cccc(Oc2ccccc2)c1 returned IL-1B inflam inh 34.0, DT40 TDP1 CPT inconclusive, MCF10A rerep inconclusive, SW480 rereplic 8.2µM* and DT40 TDP1 no CPT 18.4µM*.
`Nc1ccccc1NC(=O)c1ccccc1` gave IL-1B inflam inh 86.6, DT40 TDP1 CPT 20.6µM*, BCR signal inh inconclusive, MCF10A rerep 9.5%, SW480 rereplic -5.2% and DT40 TDP1 no CPT 18.4µM*.
Screening CC(C)n1c(=O)c2oc3ccccc3c2n(CC(=O)Nc2ccccc2Cl)c1=O returned DT40 TDP1 CPT -24.8% and DT40 TDP1 no CPT inconclusive.
`COCCNC(=S)N/N=C(\C)c1ccc(Cl)c(Cl)c1` gave IL-1B inflam inh -5.3, DT40 TDP1 CPT 23.1µM*, BCR signal inh inconclusive, MCF10A rerep 7.4%, SW480 rereplic 3.4% and DT40 TDP1 no CPT 20.6µM*.
Screening CC1=C(C(N)=O)N2C(=O)[C@@H](NC(=O)Cc3ccccc3)C2SC1 (some centres undefined) returned DT40 TDP1 CPT 13.9%[9.04 µM] and DT40 TDP1 no CPT 7.2%[9.04 µM].
Screening C/C(=N\NC(=O)c1ccc(Cl)c(Cl)c1)c1ccc(Br)s1 returned IL-1B inflam inh 6.4, DT40 TDP1 CPT 1.46µM*, BCR signal inh -1.6%, MCF10A rerep 13.4%, SW480 rereplic inconclusive and DT40 TDP1 no CPT 1.46µM*.
For Cc1ccc(S(=O)(=O)c2nc(-c3ccc(F)cc3)oc2SCC(=O)NC2CCCCC2)cc1 the results were DT40 TDP1 CPT -2.1% and DT40 TDP1 no CPT inconclusive.
